Bioassay records from PubChem BioAssay.
A selection: hits, their analogues and other compounds. The true share with any hit is near 6.7%.
GDH-TPI counter: counter-screen for M. tuberculosis FBA inhibitors: GDH-TPI coupled enzymes; GDH-TPI coupled enzyme counterscreen, NADH absorbance; inhibition, % at 4.8 µM; 1.2% of 360,000 active; AID 588335; in the data active means inhibition above about 30%;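 further: 0% = DMSO wells and 100% = wells lacking the enzyme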
Mtb FBA inh: inhibits M. tuberculosis FBA enzyme. inhibition, % at 1 µM. 2.3% of 360,000 active. AID 588726. purified M. tuberculosis FBA, fluorescence read-out. P9WQA3; in the data active means inhibition above about 27%;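 further: 0% = vehicle and 100% = reference inhibitor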
Anthrax LF prot: blocks Bacillus anthracis lethal factor protease; inhibition, % at 10 µM; AID 588501; P15917; 0.12% of 360,000 active; multiplex microsphere protease cleavage assay, LF; further: plate controls were buffer without enzyme for full effect and enzyme alone for no effect
Target sequence (P15917 whole entry, looked up): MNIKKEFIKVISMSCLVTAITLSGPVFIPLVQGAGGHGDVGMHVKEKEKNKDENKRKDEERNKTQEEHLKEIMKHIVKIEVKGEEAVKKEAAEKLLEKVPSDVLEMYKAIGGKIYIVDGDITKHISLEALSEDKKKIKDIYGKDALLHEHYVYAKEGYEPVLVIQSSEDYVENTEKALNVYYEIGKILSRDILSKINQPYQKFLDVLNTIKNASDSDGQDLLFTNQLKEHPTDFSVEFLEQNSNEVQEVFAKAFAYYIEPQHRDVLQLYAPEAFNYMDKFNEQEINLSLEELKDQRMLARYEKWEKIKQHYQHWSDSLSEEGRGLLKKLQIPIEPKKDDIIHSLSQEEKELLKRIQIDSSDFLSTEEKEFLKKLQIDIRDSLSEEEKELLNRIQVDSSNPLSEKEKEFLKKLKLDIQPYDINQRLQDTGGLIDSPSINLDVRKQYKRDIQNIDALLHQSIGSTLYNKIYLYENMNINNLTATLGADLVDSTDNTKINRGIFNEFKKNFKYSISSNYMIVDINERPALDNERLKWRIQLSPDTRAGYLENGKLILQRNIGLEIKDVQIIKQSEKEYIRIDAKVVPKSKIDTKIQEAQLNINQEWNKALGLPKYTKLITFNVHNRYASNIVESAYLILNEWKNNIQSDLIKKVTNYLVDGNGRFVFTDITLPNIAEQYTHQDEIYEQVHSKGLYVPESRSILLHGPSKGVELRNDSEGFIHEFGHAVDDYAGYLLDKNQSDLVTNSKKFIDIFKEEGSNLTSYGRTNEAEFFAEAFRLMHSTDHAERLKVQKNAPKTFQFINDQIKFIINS
Bead autofluor: counter-screen for toxin protease inhibitors: compound fluorescence. compound autofluorescence counterscreen, microsphere flow cytometry; stronger effect = higher value. fluorescence intensity (no concentration beside the values). 3.1% of 360,000 active. AID 624483; in the data active means fluorescence intensity above about 16000; inconclusive means no clear call, values can overlap the other calls
BoNT A protease: BoNT A light chain protease inhibition; multiplex microsphere protease substrate cleavage, flow cytometry; inhibition, % at 10 µM; 0.17% of 360,000 active; further: plate controls were buffer without enzyme for full effect and enzyme alone for no effect
BoNT-F LC inh: blocks Botulinum neurotoxin F light chain protease; Multiplex microsphere protease cleavage assay, flow cytometry; inhibition, % at 10 µM; 0.22% of 360,000 active; in the data active means inhibition above about 35%, passing the limit was not always enough; inconclusive means no clear call, values can overlap the other calls; further: plate controls were buffer without enzyme for full effect and enzyme alone for no effect
Active calls of the source: *. Unless noted, no stated cut-off is given here; in the data, active means inhibition above about 30%; inconclusive means no clear call, values can overlap the other calls; inactive means below that.

`COc1ccc(C(=O)N2CCCC(c3nc(-c4ccc(OC)c(OC)c4)no3)C2)c(OC)c1` (stereo not drawn) gave GDH-TPI counter 0, Mtb FBA inh 1, Anthrax LF prot -9, Bead autofluor 20939*, BoNT A protease 5 and BoNT-F LC inh 5.
`COc1cccc2cc(C(=O)C3=C(O)C(=O)N(CCN(C)C)C3c3ccc(Cl)cc3)oc12` (stereo not drawn) gave GDH-TPI counter 12, Mtb FBA inh -1, Anthrax LF prot 30*, Bead autofluor 3918, BoNT A protease inconclusive and BoNT-F LC inh inconclusive.
For CCOc1ccccc1NC(=O)C1=C(C)NC(=O)NC1c1cccs1 (stereo not drawn) the results were GDH-TPI counter 4, Mtb FBA inh -3, Anthrax LF prot -12, Bead autofluor 4297, BoNT A protease 0 and BoNT-F LC inh -2.
Screening CC[C@H](C)[C@@H](CO)NC(=O)[C@H]1O[C@@H](n2ccc(=O)[nH]c2=O)[C@H](O)[C@@H]1O returned Mtb FBA inh -1, Anthrax LF prot 0, Bead autofluor 5133, BoNT A protease 0 and BoNT-F LC inh 1.
`NC(=O)C1CCN(c2ccc(S(=O)(=O)N3CCCCC3)cn2)CC1` gave GDH-TPI counter 11, Mtb FBA inh 4, Anthrax LF prot 1, Bead autofluor 3452, BoNT A protease 0 and BoNT-F LC inh -3.
`Cc1c(C(=O)Nc2ccccn2)oc2ccccc12` gave GDH-TPI counter 9, Mtb FBA inh -1, Anthrax LF prot -3, Bead autofluor 15471, BoNT A protease 4 and BoNT-F LC inh 4.
Screening CN1/C(=C/c2cc[n+](C)c3ccccc23)C=Cc2ccccc21 returned GDH-TPI counter -5, Mtb FBA inh 0, Anthrax LF prot 7, Bead autofluor 4250, BoNT A protease 10 and BoNT-F LC inh -9.
For Cc1cccc(N2CCN(C(=O)COc3ccc4ccc(=O)oc4c3)CC2)c1C the results were GDH-TPI counter -6, Mtb FBA inh 1, Anthrax LF prot -1, Bead autofluor 5266, BoNT A protease 0 and BoNT-F LC inh 0.
COCCn1c(SCc2nc3ccccc3c(=O)[nH]2)nnc1-c1ccncc1 was read as GDH-TPI counter 16, Mtb FBA inh -1, Anthrax LF prot -2, Bead autofluor 16786*, BoNT A protease inconclusive and BoNT-F LC inh -2.
For CC(C)COC(=O)CCn1[nH]c(=O)c2ccccc2c1=O the results were GDH-TPI counter 18, Mtb FBA inh -1, Anthrax LF prot 0, Bead autofluor 22405*, BoNT A protease inconclusive and BoNT-F LC inh 1.
CN(C)c1ccc(/C=C2/C(=N\O)C3CCN2CC3)cc1 was read as GDH-TPI counter 52* and Mtb FBA inh 1.
`COc1ccc(Cl)cc1NC(=O)NCc1ccc2c(c1)OCO2` gave GDH-TPI counter -14, Mtb FBA inh 1, Anthrax LF prot 5, Bead autofluor 5748, BoNT A protease -2 and BoNT-F LC inh 0.
`CCCOc1ccc(C(=O)N2CCCC2)cc1OC` gave GDH-TPI counter 0, Mtb FBA inh 0, Anthrax LF prot 1, Bead autofluor 19871*, BoNT A protease inconclusive and BoNT-F LC inh -1.
O=C(Oc1ccc(N(Cc2cccs2)C2=NS(=O)(=O)c3ccccc32)cc1)c1ccccc1 was read as GDH-TPI counter 5, Mtb FBA inh 1, Anthrax LF prot -7, Bead autofluor 23485*, BoNT A protease inconclusive and BoNT-F LC inh -4.
Screening O=C1c2ccccc2C(=O)N1/N=C/c1ccc(O)c(O)c1O returned GDH-TPI counter 28, Mtb FBA inh 0, Anthrax LF prot -7, Bead autofluor 3262, BoNT A protease 1 and BoNT-F LC inh 0.
Screening Cc1cccn2cc(-c3ccccc3)nc12 returned GDH-TPI counter 7, Mtb FBA inh 18, Anthrax LF prot 0, Bead autofluor 2474, BoNT A protease 0 and BoNT-F LC inh -5.
For CSc1nc(SCC(=O)O)c2c3c(sc2n1)COC(C)(C)C3 the results were GDH-TPI counter 14, Mtb FBA inh 5, Anthrax LF prot -8, Bead autofluor 4790, BoNT A protease -1 and BoNT-F LC inh -11.
For Cc1cc(NCCCN2CCOCC2)n2nc(C)c(-c3ccccc3)c2n1 the results were GDH-TPI counter 8, Mtb FBA inh 1, Anthrax LF prot -4, Bead autofluor 2400, BoNT A protease 0 and BoNT-F LC inh -14.
For C=CCNc1nnc(-c2ccncc2)s1 the results were GDH-TPI counter 12, Mtb FBA inh 181*, Anthrax LF prot 0, Bead autofluor 2384, BoNT A protease 0 and BoNT-F LC inh -12.
CC(=O)NCCc1nc2ccccc2n1CCOc1ccc(C)cc1 was read as GDH-TPI counter 11, Mtb FBA inh -1, Anthrax LF prot 1, Bead autofluor 3525, BoNT A protease 0 and BoNT-F LC inh -8.
Screening Cn1c(Cn2nnc(-c3ccccc3)n2)nnc1SCc1ccccc1Cl returned GDH-TPI counter 1, Mtb FBA inh 0, Anthrax LF prot -1, Bead autofluor 16202*, BoNT A protease inconclusive and BoNT-F LC inh 2.
`CCC(=O)Oc1ccc2c(C)c(Cl)c(=O)oc2c1` gave GDH-TPI counter 4, Mtb FBA inh active, Anthrax LF prot -2, Bead autofluor 3839, BoNT A protease 0 and BoNT-F LC inh -4.
For C/C=C(\C)C(=O)NCCN1C2=NC[C@H](C)N2C[C@@H]1Cc1ccc(OC)cc1 the results were GDH-TPI counter 6, Mtb FBA inh -1, Anthrax LF prot 8, Bead autofluor 4377, BoNT A protease 0 and BoNT-F LC inh -3.
COc1cc([C@@H]2C[C@H]3CN(c4ccccc4)C(=O)[C@]34CCCN24)cc(OC)c1OC was read as GDH-TPI counter -9, Mtb FBA inh -1, Anthrax LF prot -2, Bead autofluor 9522, BoNT A protease -2 and BoNT-F LC inh 5.
For COc1ccccc1/C=C(\NC(=O)c1ccc(OC)c(OC)c1)C(=O)Nc1cccc([N+](=O)[O-])c1 the results were GDH-TPI counter 32*, Mtb FBA inh 0, Anthrax LF prot -2, Bead autofluor 2404, BoNT A protease 0 and BoNT-F LC inh 5.
`O=C1CCCC/C1=C/Nc1ccc2c(c1)OCO2` gave GDH-TPI counter 15, Mtb FBA inh -4, Anthrax LF prot 0, Bead autofluor 16302*, BoNT A protease 1 and BoNT-F LC inh -2.
Screening CN(C)CCCn1c(SCC(=O)Nc2sc3c(c2C#N)CCCC3)nnc1-c1ccncc1 returned GDH-TPI counter 21, Mtb FBA inh 3, Anthrax LF prot -6, Bead autofluor 9525, BoNT A protease inconclusive and BoNT-F LC inh -24.
`O=C(N/N=C/c1ccco1)c1ccc2nc[nH]c2c1` gave GDH-TPI counter 14, Mtb FBA inh 0, Anthrax LF prot -10, Bead autofluor 3746, BoNT A protease 0 and BoNT-F LC inh inconclusive.
Screening S=C1SCN(Cc2ccccn2)CN1Cc1ccco1 returned GDH-TPI counter 15, Mtb FBA inh 0, Anthrax LF prot 2, Bead autofluor 16488*, BoNT A protease 1 and BoNT-F LC inh -3.
